tested on: Plasmodium falciparum; assay: GSK_TCMDC: Inhibition of Plasmodium falciparum 3D7 in whole red blood cells, using parasite LDH activity as an index of growth. Test compounds present at 2uM; format: functional

Row | Compound | Inhibition [%]
1 | COc1cccc2c(Nc3ccccc3C)nc(Nc3ccccc3C)nc12 | 95
2 | CC(C)N1CCC(N(Cc2ccc(-c3ccc(C(F)(F)F)cc3)cc2)C(=O)Cn2c(CCc3cccc(F)c3F)cc(=O)c3ccccc32)CC1.O=C(O)C(O)C(O)C(=O)O | 99
3 | COc1ccc2nccc([C@@H](O)CN3CCC(NC(=O)Cc4ccc(Br)c5ccccc45)CC3)c2c1 | 98
4 | Cl.O=c1cc(NCCCNCc2ccc(Cl)c(Cl)c2)[nH]c2ccc(Oc3ccccc3)cc12 | 92
5 | COc1ccc2nccc([C@@H](O)CN3CCC(NCCOc4ccncc4)CC3)c2c1.O=C(O)C(=O)O | 100
6 | CCCCN1CCN(CCCNc2c3ccccc3nc3ccccc23)CC1.Cl | 100
7 | CC(CCc1ccccc1)NCC(O)c1cccc(C(F)(F)F)c1.Cl (centres undefined) | 99
8 | CN(C)CCn1c(N)c(-c2nc3ccccc3s2)c2nc(C#N)c(C#N)nc21 | 94
9 | Cc1cccc(CN2CCCN(Cc3ccc(C(=O)Nc4ccc(Cl)cc4)cc3)CC2)c1.O=C(O)C(F)(F)F | 92
10 | COc1ccc(CCN(C)CCCOc2ccc(NC(=O)COc3cccc4sc5ccccc5c(=O)c34)cc2)cc1OC | 94
11 | Cc1ccc(Cn2cnc3cc(C(=O)Nc4ccc(-c5ccc(CN(C)C)cc5)cc4)ccc3c2=O)o1 | 82
12 | Clc1ccc2c(NCc3ccc4c(c3)OCO4)ccnc2c1 | 100
13 | COc1cc2nc(NCCCN3CCCCC3)nc(NCc3ccccc3)c2cc1OC | 100
14 | CC(C)c1cc2c(ccc3nc(N)nc(N)c32)o1 | 99
